In PubChem BioAssay AID2284161 (EPA ToxCast):
Active and inactive are the calls of the source. Rule for the calls: active = hit-call score of the fitted dose curve at least 0.9, where 1 is the maximum; inactive = score below 0.9.

target: human Serotonin Receptor 5-HT6 Agonism, HTR6 (gene 3362) (UniProt P50406); assay: ERF_FR_GPCR_hHTR6: Eurofins (ERF) G Protein-Coupled Receptor (GPCR) Radioligand Binding LeadHunter Assay for human Serotonin Receptor 5-HT6 Agonism
Method: ERF_FR_GPCR_hHTR6 is a biochemical, single-readout assay that uses extracted gene-proteins in a cell-free assay. Measurements were taken 2 hour after chemical dosing in a 96-well plate. See 5-HT6 Human Serotonin GPCR Binding (Agonist Radioligand) Assay, Cerep.ERF_FR_GPCR_hHTR6 is an assay component calculated from the ERF_FR_GPCR_hHTR6 assay. It is designed to measure radioligand binding using a type of binding reporter as detected by scintillation counting with radiometry technology.Data from the assay component ERF_FR_GPCR_hHTR6 was analyzed at the assay endpoint, ERF_FR_GPCR_hHTR6, in the positive analysis fitting direction relative to DMSO as the negative control and baseline of activity. Using a type of binding reporter, gain-of-signal activity can be used to understand changes in binding as they relate to gene HTR6. To generalize the intended target to other relatable targets, this assay endpoint is annotated to the gpcr intended target family, where the subfamily is serotonin.
Human cells are incubated for 120 minutes at 37 C with [3H]LSD ligand (2 nM) and serotonin as control inhibitor. Test Sample Requirements: Minimum for 1) Screen: 60 ul of 10 mM stock -OR- 1 mg (pre-weighed) for 10 uM final testing. 2) Dose Response: 90 ul of 10 mM stock -OR- 1 mg (pre-weighed) for a top concentration at 10 uM.

Chain of human Serotonin Receptor 5-HT6 Agonism, HTR6 (gene 3362) (P50406 whole entry, looked up): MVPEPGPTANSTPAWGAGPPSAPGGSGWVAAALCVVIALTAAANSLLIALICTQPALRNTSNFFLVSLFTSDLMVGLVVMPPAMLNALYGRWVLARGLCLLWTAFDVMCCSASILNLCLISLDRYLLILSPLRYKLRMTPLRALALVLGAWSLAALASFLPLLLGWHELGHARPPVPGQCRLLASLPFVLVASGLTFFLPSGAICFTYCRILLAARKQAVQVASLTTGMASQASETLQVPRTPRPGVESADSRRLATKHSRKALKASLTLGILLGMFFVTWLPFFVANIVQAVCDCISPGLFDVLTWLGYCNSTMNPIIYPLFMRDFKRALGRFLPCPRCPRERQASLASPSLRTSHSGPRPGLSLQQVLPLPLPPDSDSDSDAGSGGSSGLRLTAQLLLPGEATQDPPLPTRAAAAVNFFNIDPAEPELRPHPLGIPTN

Structure (SMILES)	AC50
O=C(/C=C/c1ccc(O)cc1)CC(=O)/C=C/c1ccc(O)cc1	2.7 µM (active)
